The list is not random: actives were taken first. Their share in the collection is about 2.2%.
NTR1 agonist – agonists of human NTR1, primary screen, imaging, U2OS cells, beta-arrestin-GFP, high content | AID 493036, 2011 | activation, % at 20 µM | NTR1-U2OS beta-arrestin-GFP spot imaging, agonist mode | Neurotensin receptor type 1 (Homo sapiens), P30989 | 0.17% of 330,000 active;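 active = activation at or above 40% of the spot to cytoplasm intensity ratio, with at least 20 cells analyzed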;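 also: 0% = DMSO without peptide and 100% = 100 nM NTR1 peptide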
ANO1 activ – TMEM16A chloride channel activators or potentiators, primary screen, cell-based, HTS | 0.3% of 340,000 active | B-score at 10 µM | HEK293 TMEM16A/YFP-H148Q/I152L, iodide quench fluorescence; stronger effect = lower value | AID 623877, 2012;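 active = fluorescence-ratio B-score plate-corrected deviation score at least 3 library SD below zero, with starting fluorescence score within 5 deviations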;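 also: channel opened by trigger with iodide after compound preincubation; score built on the fluorescence ratio of max minus min over baseline; more negative score means more quench and so TMEM16A activation or potentiation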
CHO-K1 Ca antag – counter-screen for M1 antagonists: effect in parental CHO-K1 cells; inhibition, % at 3 µM; ATP-induced calcium, Fluo-8 fluorescence; 0.6% of 360,000 active;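 active = inhibition above a per-plate cutoff, the plate's mean sample inhibition plus 3 SD, cut at about 24% in these data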;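 also: 0% = DMSO plus EC80 ATP and 100% = DMSO alone without ATP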
CHO-K1 Ca ag – counter-screen for M1 agonists: effect in parental CHO-K1 cells; Fluo-8 calcium fluorescence; scaled to maximal ATP response, vehicle zero; AID 602248, 2012; 0.48% of 360,000 active; activation, % at 3 µM; in the data active = activation above about 15%;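 also: untransfected CHO-K1 host cells lacking M1 receptor as counterscreen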
CHO-K1 Ca PAM – nonselective calcium activators in parental CHO-K1 cells, primary screen, counter-screen for M1 PAM project, cell-based, Fluo-8 calcium fluorescence, full deck, 1536-well | 0.02% of 360,000 active | AID 602247, 2012 | activation, % at 3 µM | ATP EC20; 0% at ATP EC20, 100% at ATP max;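 active = activation above the run cutoff, the mean activation of all test compounds plus 3 SD, cut at about 40% in these data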;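 also: peak over basal fluorescence ratio in a 140 s read after ATP addition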
TMEM16A inh – TMEM16A chloride channel inhibitors, primary screen, cell-based, HTS | HEK293 TMEM16A/YFP iodide influx fluorescence, ionomycin | normalized B-score (activity score, 25-100; higher = stronger inhibition) at 10 µM | Anoctamin-1 (Mus musculus), Q8BHY3 | 1.2% of 310,000 active;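 active = ratio plate-corrected score three or more library SD toward inhibition, starting fluorescence score within five deviations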;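 also: score derived from kinetic fluorescence span divided by baseline fluorescence per well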
TMEM16A reconf – TMEM16A chloride channel inhibitors, confirmation, cell-based, re-confirmation. shares compounds with TMEM16A inh. HEK293 TMEM16A/YFP-H148Q, iodide quench fluorescence; ionomycin added to raise cell calcium. inhibition, % at 10 µM. 39% of 2,300 active. AID 652189, 2013;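 active = mean duplicate percent inhibition, scaled so buffer wells are 0 and the reference blocker 100, over three buffer SD above buffer mean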
TMEM16A Ca cntr – calcium mobilization in TMEM16A/YFP HEK293 cells, confirmation, counter-screen for TMEM16A inhibitor project | shares compounds with TMEM16A inh | Fluo4 calcium mobilization | calcium response (% of ionomycin), % at 10 µM | 2% of 2,300 active;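 active = duplicate-averaged calcium signal over 20% of the ionomycin maximum, relative to buffer baseline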;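 also: each well's signal is peak minus trough fluorescence divided by its pre-addition baseline; 0% = buffer wells and 100% = ionomycin wells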
Parental YFP cnt – iodide YFP quench changes in parental YFP-HEK293, counter-screen for TMEM16A inhibitor project, cell-based | shares compounds with TMEM16A inh | ionomycin | YFP ratio F(max-min)/F0 at 10 µM | 2,300 tested, under 10 active;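 active = yellow fluorescent protein signal ratio exceeding the buffer control mean by over 5 SD of those controls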;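 also: ratio is mean of duplicate wells from kinetic YFP trace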
ClC-1 rat inh – ClC-1 chloride channel inhibition, selectivity assay for TMEM16A inhibitor project, cell-based, voltage-dependent ClC-1. CHO ClC-1-YFP, iodide influx fluorescence quench; iodide control reads 0, buffer control 100. shares compounds with TMEM16A inh. AID 652236, 2013. ratio percent, % at 10 µM. 2,300 tested, under 10 active;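 active = duplicate-mean ratio percent above the mean of iodide-only control wells, which defines zero, plus 5 of their SD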;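 also: higher percent means stronger block of ClC-1 iodide influx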
Numbers without * were called inactive; i = inactive; . = no result shown.

SMILES	NTR1 agonist	ANO1 activ	CHO-K1 Ca antag	CHO-K1 Ca ag	CHO-K1 Ca PAM	TMEM16A inh	TMEM16A reconf	TMEM16A Ca cntr	Parental YFP cnt	ClC-1 rat inh
CCn1c(CCNC(=O)c2cccs2)nnc1SCC(=O)Nc1ccc(Cl)cc1	0.1	i	-6.8	0.7	12.0	25*	i	i	-0.974	-4.5
CC1Cc2cc(-c3csc(NC(=O)Cc4cccs4)n3)ccc2N1S(C)(=O)=O (stereo not given)	17.1	i	8.8	11.0	9.1	25*	22.5%*	i	-1.42	-4.5
O=C(Nc1ccccc1Cl)c1cc(C2CCCN(C(=O)c3cccc(O)c3)C2)on1 (stereo not given)	.	.	-0.4	0.7	15.6	.	.	.	.	.
CN1C(=O)C(C)(C)c2cc(S(=O)(=O)N3CCN(c4ccccc4)CC3)ccc21	-0.6	i	0.6	0.6	5.3	100*	i	i	-1.09	-4.0
CCN1/C(=C/c2ccc3cccc(C)c3[n+]2CC)Sc2ccccc21	-4.1	i	23.6	9.9	7.7	i	.	.	.	.
Fc1ccccc1N1CCN(c2nc3ccccc3n3nnnc23)CC1	7.5	i	3.9	0.2	6.4	i	i	i	-0.889	-6.0
COc1ccc(NC(=O)C2CCN(S(C)(=O)=O)CC2)c(OC)c1	-0.3	i	4.8	5.5	1.9	i	.	.	.	.
COc1ccc(NC(=O)c2ccc3nccnc3c2)cc1	0.1	i	2.5	1.2	1.6	100*	i	i	-1.09	-5.0
CC(=O)N(Cc1ccccc1)c1ncc2c(n1)c(=O)c(C#N)c1ccccn12	1.5	i	13.4	0.1	-11.9	25*	i	i	-0.911	-7.5
O=C(NC(c1ccc(-c2ccccc2)cc1)c1cnccn1)C1CCN(Cc2ccc(Oc3ccccc3)cc2)CC1 (stereo not given)	.	.	7.0	3.2	9.1	.	.	.	.	.
CC1(C(=O)Nc2ccc3c(c2)OCO3)CCN1C(=O)CC1CC1 (stereo not given)	.	.	-11.6	0.7	10.3	.	.	.	.	.
CCc1nc2c(OCc3ccc(F)c(F)c3)cccn2c1N(C)C(=O)C1CC1	.	.	6.5	-0.3	-1.9	.	.	.	.	.
COC(=O)CSc1nc(N)c2c3c(sc2n1)CCCC3	-0.9	i	2.4	0.2	-3.7	i	.	.	.	.
Oc1ccccc1Cc1c(O)ccc2ccccc12	5.2	i	-2.7	4.2	10.1	25*	38.5%*	i	-1.13	-8.5
COC(=O)c1ccc(N2NC(=O)/C(=C/c3cc(OC)c(O)c(OC)c3)C2=O)cc1	2.7	i	3.4	2.6	-5.4	i	i	i	-0.752	-34.0
N#C/C(=C\c1ccc(N2CCOCC2)o1)C(=O)NCC1CCCO1 (stereo not given)	-0.5	i	-5.2	4.0	15.2	i	.	.	.	.
CCc1ccc(S(=O)(=O)NCCc2csc(-c3ccccc3)n2)s1	3.0	i	2.1	6.3	2.5	100*	i	i	-1.07	-26.0
O=c1oc2ccccc2cc1-c1nc2c(s1)CCCC2	2.2	i	-7.7	0.3	-3.5	25*	i	i	-1.25	-7.5

Screening data as filed in PubChem.
